Data on 94 molecules can be found in PubChem BioAssay AID504690 (Sanford-Burnham Center for Chemical Genomics, 2011).

Each structure is given as a SMILES string. The campaign covered roughly 350,000 compounds. About 2,700 (0.77%) were called active. The list comes from a sample in which actives are over-represented; it also holds similar structures and randomly drawn compounds. Values without a mark were called inactive.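 How the source made its calls: active means inhibition reaching at least a set limit at 20 µM in the primary screen (cut at about 59% in these data); inactive means the rest.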

In the test the test system is glucose-6-phosphate dehydrogenase-6-phosphogluconolactonase (Plasmodium falciparum 3D7). The test can be described thus: inhibition of malaria parasite G6PD (PfGluPho) – biochemical, fluorescence intensity, uHTS, primary screen (AID 504690).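 Further: 0% = DMSO wells with substrate and 100% = DMSO wells lacking glucose-6-phosphate.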 As to conditions: PfGluPho enzyme, NADPH resazurin-diaphorase fluorescence; at 20 µM; hits give high values. (In general: The colour change of resazurin is a common sign of viable cells or microbes.)
For `CC(=O)Nc1ccc(NC(=O)CCN2C(=O)C3CC=CCC3C2=O)cc1` (centres undefined), the inhibition (in general, the drop in the measured response relative to a control, in per cent) was -13%.
Then `S=C(NN=Cc1ccccn1)Nc1ccccn1`, with 64% (active); and `Nc1cccc2c1C(=O)N(Cc1nnc(-c3ccccc3Br)o1)C2=O`, with -11.2%.
In the case of `CC(=O)N(C1=C(Cl)C(=O)c2ccccc2C1=O)c1ccc(C(=O)O)cc1`, the inhibition is 120% (active).
Then `O=C(CCC(=O)OCC(F)(F)C(F)F)NCc1ccccc1`, with 1.98%; and `Cc1nc(N2CCOCC2)sc1C(=O)NN`, with 61.7% (active); and `CC(NC(=S)Nc1ccc(S(N)(=O)=O)cc1)c1ccc2c(c1)OCO2` (centres undefined), with -1.17%.
For the molecule `Cc1cc(C(F)(F)F)nc(SCC(=O)Nc2nccs2)n1`, the inhibition is 14.7%.
As for `CCOC(=O)c1cccc(NC(=O)CCn2nnc3ccccc32)c1`, the inhibition is -9.98%.
Then `CCCCSc1nc2c(c(=O)n1CC)SC(C)C2` (centres undefined), with -22.8%; and `CCOc1ccccc1Nc1ccc(C(=O)O)cc1[N+](=O)[O-]`, with -28.7%.
Consider `CCCC[C@H]1COCCS(=O)(=O)N1Cc1cccc(Cl)c1`, for which the inhibition is 14%.
Regarding `N=c1n(Cc2ccc(Cl)cc2)c2ccccc2n1CC(O)c1ccco1` (centres undefined), the inhibition is 8.27%.
To `Cc1ccc(NCc2n[nH]c(=S)n2-c2ccccc2)cc1Cl` belongs 17.7%.
Turning to `O=C(Nc1ccc(-c2cscn2)cc1)C1CCCN(Cc2ccc(CO)o2)C1` (centres undefined), the inhibition is -2.34%.
As for `COc1ccc(C(=O)NCc2nnc(SCCOc3ccccc3)n2C)cc1`, the inhibition is -13%.
Take `CN(Cc1ccccc1)S(=O)(=O)c1nnc(NC(=O)c2ccccc2F)s1`: the inhibition is 27.5%.
Then `Cc1cc(C)n(Cc2cnc(N3CCOCC3)s2)n1`, with 2.1%; and `COc1ccc(NC(=O)c2sc(N3CCOCC3)nc2-c2ccccc2)c(OC)c1`, with 7.35%; and `O=C(Cn1nc(C(=O)O)c2ccccc2c1=O)Nc1ccc(F)cc1`, with -5.5%.
As for `COc1cccc(NC(=O)COC(=O)/C=C/c2ccco2)c1`, the inhibition was 17.7%.
Then `Cn1c(SCC(=O)Nc2ccc(Br)cc2F)nnc1-c1ccco1`, with -4.98%.
Then `O=C(c1ccc(S(=O)(=O)N2CCCC2)cc1)N1CCN(c2ccccc2F)CC1`, with 7.54%; and `CCCCCN(C(=O)CCC(=O)OCC(=O)NCc1ccc(OC)cc1)c1c(N)n(CCCC)c(=O)[nH]c1=O`, with 6.98%; and `Cc1cccc(C)c1NC(=O)C1CCCN1C(=O)OC(C)(C)C` (centres undefined), with -0.36%.
`CCOc1ccc(S(=O)(=O)N2CCCC(C(=O)N3CCC(C(N)=O)CC3)C2)cc1Cl` (centres undefined): the inhibition was -4.54%.
To `O=C(Nc1ccc(N2CCN(C(=O)c3ccccc3)CC2)c(Cl)c1)c1cccnc1` belongs 17.8%.
To `CC(=O)c1ccc(NC(=O)C2CCCN2S(=O)(=O)c2cccs2)cc1` (centres undefined) belongs 14.3%; to `CCCCOP(=O)(c1ccc(N(C)C)cc1)C(O)c1cc(OC)ccc1OC` (centres undefined), 10.8%; to `COCCNC(=O)NC(=O)COC(=O)C1(c2ccc(Cl)cc2)CC1`, 8.76%.
Take `COCC(=O)N(C)C[C@H]1Oc2cc(Br)ccc2S(=O)(=O)N([C@H](C)CO)C[C@H]1C`: the inhibition was -15.7%.
To `O=C(NC1CCc2ccccc21)C12CN(Cc3ccccc3)CC1C(c1cccc([N+](=O)[O-])c1)=NO2` (centres undefined) belongs 3.16%; to `COc1ccc(C(C)NC(=O)C2CCCC2)cc1` (centres undefined), -12.4%; to `Clc1ccc2c(c1)C1=C(C(c3ccncc3)O2)C(c2ccc(Br)cc2)n2ncnc2N1` (centres undefined), 78.5% (active).
To `O=C(c1ncn2c1c(=O)[nH]c1ccccc12)N1CCc2ccccc2C1` belongs 8.24%; to `O=C(Nc1ccc(N2CCOCC2)c(Cl)c1)c1ccc(S(=O)(=O)N2CCOCC2)cc1`, 0.32%.
To `CCOc1c2ccc(C(=O)NCc3ccc(OC(F)(F)F)cc3)cc2nn1C` belongs 1.65%; to `Cc1cc(N)n2nc(-c3ccc(C(C)(C)C)cc3)cc2n1`, 84.5% (active); to `COc1ccc(Nc2ncc(F)c(N3CCOCC3)n2)cc1`, -2.57%.
Regarding `COc1cc(C(=O)CCc2ccc3c(c2)OCO3)cc(OC)c1OC`, the inhibition was 31.9%.
With `O=C(Nc1cccc(S(=O)(=O)N2CCCCC2)c1)c1cncc(Br)c1`, the inhibition is 9.89%.
To `COc1cccc(-n2c(=S)[nH]c3c(oc4ccccc43)c2=O)c1` belongs 23.4%; to `C/C=C/C=C/C(=O)OCC(=O)Nc1ccc(Cl)cc1`, 8.86%; to `Cc1ccc(/C=C/C(=O)Nc2ccc([N+](=O)[O-])c(NC(=O)/C=C/c3ccc(C)o3)c2)o1`, 82.9% (active).
As for `COc1ccc(OC)c(-n2cc3c(=O)n(C)c(=O)n(C)c3c2)c1`, the inhibition is 17.5%.
As for `Cc1ccc(NC(=O)C2CCC(C(C)(C)C)CC2)cc1S(=O)(=O)N1CCOCC1` (centres undefined), the inhibition was 30.1%.
Then `CC(=O)c1c(C)[nH]c(=S)c(C#N)c1-c1ccc(F)cc1`, with 36.1%; and `Cc1noc(C)c1CSc1nc2cc(S(=O)(=O)N3CCOCC3)ccc2o1`, with 46.6%.
Then `O=C1OC(Oc2ccc(Br)cc2)(c2ccccc2)c2ccccc21` (centres undefined), with 69.2% (active); and `Cn1c(N)cc(=O)n(C)c1=S`, with -4.84%.
Regarding `O=S(=O)(Nc1cccc(Oc2ccc(Cl)cc2)n1)c1ccc(F)cc1`, the inhibition was -6%.
With `CCOC(=O)CSc1nnc(NC(=O)c2cccc(S(=O)(=O)N3CCCC3)c2)s1`, the inhibition was -21.8%.
Consider `Cn1c(-c2ccc(F)cc2)cc2onc(-c3ccccc3Cl)c2c1=O`, for which the inhibition was 4.14%.
Turning to `COc1ccc(CCC(=O)N2CCN(S(=O)(=O)c3ccc(OC)cc3)CC2)cc1`, the inhibition was -10.5%.
With `COc1ccccc1C(=O)N/C(=C/c1ccco1)C(=O)Nc1ccc(C(=O)O)cc1`, the inhibition is 7.16%.
Then `CCN1CCN(CCNC(=O)c2ccc3c(c2)NC(=O)/C(=C\c2cccc(Cl)c2)S3)CC1`, with 2.78%; and `COc1ccc2c(c1)c(=Cc1ccc(N(C)C)cc1)c1cc(-c3ccccc3)[n+](C)n12`, with 70% (active).
Turning to `CCN(CC)S(=O)(=O)c1cccc(-c2n[nH]c(=S)n2/N=C/c2ccc(C(=O)OC)cc2)c1`, the inhibition was 13.1%.
Turning to `COc1cc2ccccc2cc1C(=O)Nc1ccccc1C`, the inhibition was -15.2%.
To `O=C1/C(=C\c2ccc([N+](=O)[O-])cc2)CS(=O)(=O)C/C1=C/c1ccc([N+](=O)[O-])cc1` belongs 77.6% (active); to `C[C@@H]1CCCCO[C@H](CN(C)Cc2ccccc2)[C@@H](C)CN([C@H](C)CO)C(=O)c2cc(NS(=O)(=O)c3ccc(Cl)cc3)ccc2O1`, 36.3%.
On to `CSc1ccc(CCNC(=O)C2CCN(c3nnc(-n4cccc4)s3)CC2)cc1`, for which the inhibition is -2.74%.
To `NC1=CC(=O)C(=O)c2cccnc21` belongs 51.8%; to `O=C1C=CC(=O)N1c1ccc(N2CCCCC2)cc1`, 59.2% (active).
Then `COc1ccc2[nH]c(=O)c(CNc3ccc(C)c(C)c3)cc2c1`, with 41%.
To `COc1ccc([N+](=O)[O-])cc1N(CC(O)Cn1nnc2ccccc21)S(=O)(=O)c1ccc(C)cc1` (centres undefined) belongs -4.47%.
Consider `O=C(NC12CC3CC(CC(C3)C1)C2)N1CCCC(CO)C1` (centres undefined), for which the inhibition was -9.02%.
Then `Cc1ccc(S(=O)(=O)N2C[C@H]3C(=O)C[C@@H](c4cccc5ccccc45)N(S(=O)(=O)c4ccc(C)cc4)[C@H]3C[C@H]2c2ccc(Cl)cc2)cc1`, with 7.92%; and `COc1ccc(-n2c(C)cc(C(=O)CSc3nnc(-c4cccs4)o3)c2C)cc1`, with 83.3% (active).
On to `Cc1cccc(NC(=O)c2cccc(S(=O)(=O)N3CCCC3)c2)n1`, for which the inhibition was -1.18%.
As for `COc1ccc(-c2nn(-c3ccccc3)cc2/C=N/Nc2ccccn2)cc1OC`, the inhibition was 70.3% (active).
To `CC(C)Cc1nnc(N)s1` belongs -0.68%; to `O=C(OCc1cn([C@@H]2C[C@H](c3ccc(Cl)cc3)N(Cc3cccs3)C[C@H]2O)nn1)c1ccccc1`, 11.3%.
Then `O=c1[nH]c2ccccc2s1`, with 5.6%; and `C#CCOCCOCCOCCNc1nc(N2CCN(C(=O)Cn3cc(CCO)nn3)CC2)nc(N2CCN(C(=O)[C@H](CCCCN)n3cc(CCCC)nn3)CC2)n1`, with 6.73%; and `O=C1OC[C@@H]2CCCN2C(=O)[C@H](CC(=O)N(CCO)Cc2ccccc2)C/C=C\CC[C@@H]1Cc1ccc(F)cc1`, with -6.25%.
To `CC(C)(C)c1cc2cccnc2n1Cc1ccccc1` belongs 2.96%; to `CCOc1[nH]n(-c2ccc(Cl)cc2)c(=O)c1C=Nc1ccc(O)cc1`, -1.23%; to `CCN(CC)c1ccc(C(=O)c2cnc(/N=C/N(C)C)s2)cc1`, 11.6%.
Take `COc1cc(CNC2CCCC2)c(Br)cc1OCc1ccccc1`: the inhibition was -14.8%.
Then `Oc1ccc(N=Cc2c(O)ccc3ccccc23)cc1`, with 62.9% (active); and `CC[C@@H](C)[C@@H]1CN([C@@H](C)CN2CCC[C@H]2CN2C(N)=NC[C@H]2C(C)C)C(=N)N1CCc1ccc(Cl)c(Cl)c1`, with -10.9%.
On to `COc1cc(C(=O)NCc2ccncc2)cc(Br)c1OCc1ccccc1`, for which the inhibition is 10.8%.
To `N#Cc1ccccc1-n1c(N)c(C(=O)N2CCCC2)sc1=S` belongs 60% (active).
Then `CCOC(=O)C1=C(C)c2ccccc2OC1C(=O)OCC` (centres undefined), with 4.58%; and `COc1ccc(C(=O)Nc2cc(C)c(NC(=O)c3ccccc3OC)cn2)cc1`, with 79.1% (active).
To `C/C(=C\c1ccco1)CN1CCC(N2CCC(C(=O)N3CCOCC3)CC2)CC1` belongs -6.22%.
As for `O=C(CSc1cccc2cccnc12)N/N=C/c1cccnc1`, the inhibition is 63.5% (active).
To `COc1ccc(Cl)cc1NC(=O)CN(C)C(=O)CNC(=O)C12CC3CC(CC(C3)C1)C2` belongs -2.93%; to `Cc1noc(C)c1C(=O)OC(C)C(=O)Nc1ccc2c(c1)OCO2` (centres undefined), 7.92%; to `CC1=CC(C)(C)Nc2ccc(OC(=O)CN3C(=O)C4CCCCC4C3=O)cc21` (centres undefined), 70.6% (active).
Consider `CC(C)C[C@@H](NC(=O)[C@H]1CCCN1C(=O)Cc1ccccc1)C(N)=O`, for which the inhibition is -7.04%.
To `COc1cccc(C(=O)Nc2nnc(S(=O)(=O)N3CCCCC3)s2)c1` belongs 112% (active); to `CCCOC1CCCN(C(=O)c2cc(COc3cncc(Cl)c3)on2)C1` (centres undefined), 3.11%.
